Experimental data reported in PubChem BioAssay.
For some assays here: Potency and affinity values are given separately. The source made the active and inactive calls.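 The calls were made as follows, unless noted: active = signal rise over 3 SD above mean of control wells given weak agonist, in both repeats and first screen; inactive = the rest.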

Tests used:
[1] = system: TRPC4 beta (transient receptor potential cation channel C4), mouse; assay: activators of mouse TRPC4 channel, confirmation, cell-based, Fluo4 calcium, HEK293 TRPC4beta/mu-opioid, duplicates, 10 µM (AID 2426;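 active = fluorescence ratio normalized to control raised more than 50% in primary screen plus both repeat runs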); conditions: Fluo4 calcium fluorescence, at 10 µM; active compounds read high
[2] = system: transient receptor potential cation channel C4 beta (TRPC4), mouse; assay: activators of mouse TRPC4 channel, confirmation, cell-based, second round, Fluo4, HEK293 TRPC4beta/mu-opioid, 1 µM (AID 2461;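 active = primary screen active and over 50% activation in each of two duplicate runs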); conditions: Fluo4 calcium fluorescence, at 1 µM; active compounds read high
[3] = system: TRPC4 (transient receptor potential cation channel C4 beta), mouse; assay: positive allosteric modulators of mouse TRPC4, confirmation, cell-based, second round, Fluo-4, HEK293 TRPC4beta/mu-opioid, 1 µM (AID 2554;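 active = primary screen hit whose fluorescence ratio, in both repeats, exceeds the weak agonist control mean by 3 SD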); conditions: DAMGO EC20, Fluo-4 calcium flux, at 1 µM; active compounds read high
[4] = system: TRPC4 beta (transient receptor potential cation channel C4), mouse; assay: positive allosteric modulators of mouse TRPC4, confirmation, cell-based, Fluo-4, HEK293 TRPC4beta/mu-opioid (AID 2555;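 active = primary screen hit whose calcium fluorescence ratio, in both repeats, exceeds the weak agonist control mean by 3 SD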); conditions: DAMGO EC20, Fluo-4 calcium flux, at 10 µM; active compounds read high
[5] = target: Short transient receptor potential channel 4 (Mus musculus) (UniProt Q9QUQ5); assay: inhibitors of mouse TRPC4 channel, confirmation, cell-based, Fluo4, HEK293 TRPC4beta/mu-opioid (AID 2636;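 active = calcium signal cut by more than 3 SD below the full-agonist control yet still positive, in both repeats and the earlier primary screen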); conditions: DAMGO, Fluo4 calcium flux, at 10 µM; active compounds read high
[6] = target: Short transient receptor potential channel 4 (Mus musculus) (UniProt Q9QUQ5); assay: inhibitors of mouse TRPC4 channel, confirmation, cell-based, second round, Fluo4, HEK293 TRPC4beta/mu-opioid, 1 µM (AID 2637;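 active = calcium signal ratio cut to more than 3 SD under the fully stimulated control mean yet still positive, in both repeats and the primary screen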;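 as to inhibition: percent of integrated ratio relative to wells lacking test compound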); conditions: Fluo4 calcium flux, DAMGO, at 1 µM; active compounds read high
[7] = target: Short transient receptor potential channel 4 (Mus musculus) (UniProt Q9QUQ5); assay: mouse TRPC4 channel activators, dose response, cell-based, HEK293 TRPC4/mu-opioid, Fluo-4 calcium (AID 434937;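 active = primary screen activator hit with a dose response curve and TRPC4 channel activation at any tested dose; inactive = no activation, no dose response, or not a primary hit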)
[8] = target: Short transient receptor potential channel 4 (Mus musculus) (UniProt Q9QUQ5); assay: TRPC4 positive allosteric modulators, dose response, cell-based, HEK293 TRPC4/mu-opioid, Fluo-4 calcium, EC20 DAMGO (AID 434941;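 active = earlier screen potentiator hit that boosts the TRPC4 ion channel at some dose, with a dose response; inactive = no potentiation, no dose response, or not a prior hit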;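 also: calcium entry triggered by an EC20 dose of DAMGO at the co-expressed mu-opioid receptor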)
[9] = target: Short transient receptor potential channel 6 (Mus musculus) (UniProt Q61143); assay: inhibition of mouse TRPC6 channel, confirmation, selectivity assay for TRPC4 inhibitor project, cell-based, HEK293, membrane potential dye, duplicate (AID 434948;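 active = active in primary screen and both duplicates, each dropping signal beyond three positive-control SD with fluorescence still positive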); conditions: HEK293 TRPC6, membrane potential dye fluorescence, at 10 µM, stimulated with maximal-effect acetylcholine; active compounds read high
[10] = target: Short transient receptor potential channel 6 (Mus musculus) (UniProt Q61143); assay: activation of mouse TRPC6 channel, confirmation, selectivity assay for TRPC4 activator project, cell-based, HEK293, membrane potential dye, duplicate (AID 434950;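 active = membrane potential signal rise above negative control mean plus 3 SD in both duplicates, also active in the earlier TRPC4 screen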); conditions: HEK293 TRPC6, membrane potential fluorescence, at 10 µM; active compounds read high
[11] = target: Short transient receptor potential channel 6 (Mus musculus) (UniProt Q61143); assay: TRPC6 potentiation by TRPC4 potentiator hits, confirmation, selectivity assay for TRPC4 potentiator project, HEK293 cells, membrane potential dye, duplicate (AID 434952;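 active = compound raising the membrane signal above positive-control mean plus 3 SD in both repeats, and a primary screen hit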); conditions: HEK293 TRPC6, membrane potential dye fluorescence, at 10 µM, maximal acetylcholine added after compound; active compounds read high
[12] = target: Short transient receptor potential channel 4 (Mus musculus) (UniProt Q9QUQ5); assay: calcium flux activators in TRPC4/5HT1a cells, counter-screen for TRPC4 activator project, cell-based, second counter screen, HEK293 TRPC4/5HT1a, Fluo-4 (AID 434977;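 active = calcium signal rise above buffer-control mean plus 5 SD in both duplicates, and also a hit in the primary screen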); conditions: Fluo-4 calcium flux, at 10 µM; active compounds read high
[13] = calcium flux inhibitors in TRPC4/5HT1a cells, confirmation, counter-screen for TRPC4 inhibitor project, cell-based, second counter screen, HEK293 TRPC4/5HT1a, Fluo-4 (AID 434978;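 active = primary screen active whose calcium signal fell more than 3 SD beyond the full-serotonin control mean in both duplicate plates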); conditions: Fluo-4 calcium flux, at 10 µM, serotonin added to trigger calcium flux; active compounds read high
[14] = system: TRPC4 (mouse), co-expressed with 5HT1a in HEK293; assay: calcium flux potentiators in TRPC4/5HT1a cells, confirmation, counter-screen for TRPC4 potentiator project, cell-based, second counter screen, HEK293 TRPC4/5HT1a, Fluo-4 (AID 434979); conditions: Fluo-4 calcium flux, at 10 µM, serotonin added at its EC20 dose; active compounds read high
[15] = calcium flux activation in mu-opioid HEK293 cells, confirmation, counter-screen for TRPC4 activator project, cell-based, HEK293 mu-opioid receptor line (AID 449723;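 active = hit in primary screen, with calcium signal over 5 SD above buffer well mean in both duplicates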;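 also: counter screen cells carry the mu-opioid receptor alone and lack TRPC4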); conditions: Fluo-4 calcium fluorescence, at 10 µM; active compounds read high
[16] = calcium flux enhancement in mu-opioid HEK293 cells, confirmation, counter-screen for TRPC4 allosteric potentiator project, cell-based, HEK293 mu-opioid receptor line (AID 449724;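 active = calcium signal rise more than 3 SD above the low-dose agonist control mean, in both duplicate plates and the primary screen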); conditions: Fluo-4 calcium flux, at 10 µM, compound added before EC20 DAMGO stimulus; active compounds read high

Measured: inhibition

Sequence of Short transient receptor potential channel 6 (Mus musculus) (Q61143 whole entry, looked up): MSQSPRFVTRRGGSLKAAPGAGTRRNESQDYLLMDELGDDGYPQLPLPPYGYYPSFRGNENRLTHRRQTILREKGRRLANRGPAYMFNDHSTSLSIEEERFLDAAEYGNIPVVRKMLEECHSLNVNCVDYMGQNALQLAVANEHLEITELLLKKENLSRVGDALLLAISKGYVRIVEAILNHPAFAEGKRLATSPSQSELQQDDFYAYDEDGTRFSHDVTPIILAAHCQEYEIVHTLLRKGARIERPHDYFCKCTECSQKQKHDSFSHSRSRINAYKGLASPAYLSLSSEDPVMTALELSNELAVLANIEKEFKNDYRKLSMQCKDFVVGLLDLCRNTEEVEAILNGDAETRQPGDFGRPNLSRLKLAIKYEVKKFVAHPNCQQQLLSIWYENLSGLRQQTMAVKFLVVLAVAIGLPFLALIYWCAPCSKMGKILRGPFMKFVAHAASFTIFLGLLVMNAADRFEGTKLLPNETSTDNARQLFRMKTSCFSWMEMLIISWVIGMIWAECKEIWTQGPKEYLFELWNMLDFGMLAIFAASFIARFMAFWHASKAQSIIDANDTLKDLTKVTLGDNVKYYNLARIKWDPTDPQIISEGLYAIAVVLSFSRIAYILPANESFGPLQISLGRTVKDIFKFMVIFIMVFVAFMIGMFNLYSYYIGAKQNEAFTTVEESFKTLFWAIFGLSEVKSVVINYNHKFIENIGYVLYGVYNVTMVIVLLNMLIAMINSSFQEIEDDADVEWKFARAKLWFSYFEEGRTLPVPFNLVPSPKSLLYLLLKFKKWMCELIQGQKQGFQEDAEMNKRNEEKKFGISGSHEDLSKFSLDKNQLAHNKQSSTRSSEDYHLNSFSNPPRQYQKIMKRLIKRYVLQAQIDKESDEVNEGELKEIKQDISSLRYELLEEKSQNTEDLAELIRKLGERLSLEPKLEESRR
Sequence of Short transient receptor potential channel 4 (Mus musculus) (Q9QUQ5 whole entry, looked up): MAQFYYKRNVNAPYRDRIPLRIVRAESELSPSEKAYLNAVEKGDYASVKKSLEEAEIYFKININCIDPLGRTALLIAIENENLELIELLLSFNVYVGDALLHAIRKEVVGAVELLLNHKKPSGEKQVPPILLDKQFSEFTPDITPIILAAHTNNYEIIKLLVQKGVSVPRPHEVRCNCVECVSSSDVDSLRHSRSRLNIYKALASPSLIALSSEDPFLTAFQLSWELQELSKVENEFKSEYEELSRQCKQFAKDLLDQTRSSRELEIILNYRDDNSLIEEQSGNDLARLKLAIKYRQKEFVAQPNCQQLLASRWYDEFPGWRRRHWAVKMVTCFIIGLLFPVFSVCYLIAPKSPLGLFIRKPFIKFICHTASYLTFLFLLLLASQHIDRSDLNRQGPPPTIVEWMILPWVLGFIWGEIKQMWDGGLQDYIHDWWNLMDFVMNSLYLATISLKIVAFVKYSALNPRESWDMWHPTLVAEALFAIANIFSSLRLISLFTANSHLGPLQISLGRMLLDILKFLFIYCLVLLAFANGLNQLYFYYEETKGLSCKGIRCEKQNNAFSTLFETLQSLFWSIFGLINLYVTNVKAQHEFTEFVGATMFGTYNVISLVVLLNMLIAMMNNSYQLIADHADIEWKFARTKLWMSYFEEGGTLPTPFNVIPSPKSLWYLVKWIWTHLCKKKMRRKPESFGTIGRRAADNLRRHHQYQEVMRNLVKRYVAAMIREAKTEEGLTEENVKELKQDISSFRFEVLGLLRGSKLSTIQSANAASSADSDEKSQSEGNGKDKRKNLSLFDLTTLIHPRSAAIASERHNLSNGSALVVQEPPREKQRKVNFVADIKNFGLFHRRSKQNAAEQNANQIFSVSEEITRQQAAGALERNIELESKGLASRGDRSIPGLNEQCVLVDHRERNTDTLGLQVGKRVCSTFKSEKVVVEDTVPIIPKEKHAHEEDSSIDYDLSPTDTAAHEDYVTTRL

Cc1ccc(C(=O)C2=C(O)C(=O)N(Cc3cccnc3)C2c2ccc(Cl)c(Cl)c2)o1 (centres undefined)
active: [5] 90% | [13] 32.8%
inactive: all other assays above

Cc1c(N(C)S(=O)(=O)c2cc(C(=O)NCC3CCCO3)ccc2Cl)c(=O)n(-c2ccccc2)n1C (centres undefined)
active: [5] 84% | [6] 45%
inactive: all other assays above

Cc1cc(C)nc(NC(N)=NC2CCCCC2)n1
active: [5] 92% | [6] 43% | [13] 21.9%
inactive: all other assays above

CN1CCN(c2nc3c(c(=O)n(C)c(=O)n3C)n2CC(=O)C23CC4CC(CC(C4)C2)C3)CC1
active: [5] 92% | [6] 63% | [13] 17%
inactive: all other assays above

CC(C)Cc1cc(CN2CCCC(CO)(Cc3cccc(Cl)c3)C2)[nH]n1 (centres undefined)
active: [5] 91% | [13] 42.2%
inactive: all other assays above

CCc1ccccc1NC(=S)N(CCCN(C)C)Cc1cc2cc3c(cc2[nH]c1=O)OCO3
active: [5] 94% | [6] 92% | [13] 19.9%
inactive: all other assays above

CCOC(=O)C1(Cc2ccccc2)CCN(Cc2ccc(C)s2)CC1
active: [5] 88% | [13] 13.9%
inactive: all other assays above

FC(F)Oc1ccccc1NC(=S)Nc1cccc(Cl)c1Cl
active: [5] 77% | [6] 45%
inactive: all other assays above

Nc1cc(=O)nc(SCC(=O)N2CCN(c3ccccc3)CC2)n1-c1ccc(F)cc1
active: [5] 95% | [6] 45% | [13] 43.7%
inactive: all other assays above

Clc1ccc(C[n+]2cc(-c3ccccc3)n3c2CCC3)cc1Cl
active: [5] 93% | [6] 60% | [13] 25.4%
inactive: all other assays above

CC(C)Oc1cccc(C(=O)C2CCCN(Cc3cnn(C(C)C)c3)C2)c1 (centres undefined)
active: [5] 93% | [6] 47%
inactive: all other assays above

Cc1c(CCOC(=O)c2cccc([N+](=O)[O-])c2)sc[n+]1CC(=O)c1ccccc1
active: [5] 88% | [13] 28.9%
inactive: all other assays above

c1ccc(CNc2c3ccccc3nc3ccccc23)cc1
active: [5] 95% | [6] 60% | [9] 38% | [13] 23.7%
inactive: all other assays above

OCC1(Cc2ccc(Cl)cc2)CCN(Cc2ccccc2F)CC1
active: [5] 89% | [6] 38% | [13] 27.9%
inactive: all other assays above
